Compound activity (PubChem BioAssay)
Hits are enriched below; roughly 11% of the tested compounds scored in any of these assays.
NS1 function inh: inhibitors of influenza NS1 protein function; Potency, µM (series often up to 46.1 µM), for inactives: at the highest dose activity, positive = more growth; 0.4% of 270,000 active; calls by dose curve; further: actives are rising curves; nearly all actives have a fitted effect of over 50% in size
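Read-out: OD600 growth recovery of NS1-expressing budding yeast. Cells grown overnight at 30C in -URA glucose medium, washed, resuspended and diluted 1:100 in 2% galactose assay medium, pH 6.0. Same strain lacking NS1 served as positive control.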
AMA1-RON2 inh: AMA1-RON2 (P. falciparum) interaction inhibition. AlphaScreen AMA1-biotinylated RON2 peptide binding. 0.2% of 360,000 active. Potency, µM (series often up to 58.2 µM), without a hit: at the highest dose activity change, negative = inhibition, hits mostly inhibitors. AID 720542;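 further: 0% = vehicle wells and -100% = peptide control; nearly all actives have a fitted effect of over 45% in size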
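AMA1 (3D7) with his tag at 25 nM final met compounds first, then biotinylated RON2 peptide at 25 nM; detection used donor plus acceptor beads, 10 µg/mL apiece, read by AlphaScreen after 30 min at room temperature.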
Pf growth 48h: P. falciparum growth inhibition at 48 hours (one generation); P. falciparum luciferase growth in erythrocytes, 48 h; Potency, µM (highest dose often 28.7 µM), for the others: top-dose activity change, negative = inhibition, actives largely listed as inhibitors; 5.9% of 310,000 active; AID 504832; further: on the % scale 0 is the no-effect control and ±100 the full control effect
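Compounds are pin-transferred into medium, infected erythrocytes (2% hematocrit, 0.1% parasitemia final) are added, and plates sit one parasite generation at 37 C in 5% CO2. Detection reagent is then added and luminescence measured.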
Sm TGR block: S. mansoni TGR enzyme inhibition; purified TGR, DTNB reduction, TNB absorbance 405 nm; Q962Y6; Potency, µM (highest dose often 114 µM), for the others: at the highest dose activity change, negative = inhibition, hits mostly inhibitors; AID 485364; 3% of 360,000 active; further: on the % scale 0 is the no-effect control and ±100 the full control effect; nearly all actives have a fitted effect of over 60% in size
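First, TGR (20 nM dispensed) and NADPH were mixed with compound. Second, a 15 min room-temperature incubation followed. Third, further NADPH and then DTNB were added to start the reaction. Finally, TNB absorbance was monitored kinetically.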
Pf growth 96h: P. falciparum growth inhibition at 96 hours | P. falciparum luciferase reporter growth, 96 h | Potency, µM (titrated, usually from 28.7 µM), without a hit: top-dose activity change, negative = inhibition, hits mostly inhibitors | 6.9% of 320,000 active; further: on the % scale 0 is the no-effect control and ±100 the full control effect
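96 h incubation, 37 C, 5% CO2, of luciferase-reporter P. falciparum-infected RBCs (2% hematocrit, 0.05% parasitemia final) with test compounds; endpoint luminescence.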
The depositor's hits bear a star; ? = inconclusive; . = no result given; [ ] = remark or other dose. Unless noted, the call rests on the fitted dose curve; in most records, active means well fitted curve in the direction sought with a large enough effect; inconclusive means small, poorly fitted or top-dose-only effect, or another doubt; inactive means no such curve, though single readings can be large; an effect the other way counts as inactive or inconclusive. Potency means the concentration at half of the fitted maximal effect.

SMILES	NS1 function inh	AMA1-RON2 inh	Pf growth 48h	Sm TGR block	Pf growth 96h
Cc1cc(C(=O)CN2C(=O)NC3(CCCCC3)C2=O)c(C)n1-c1ccc2c(c1)OCO2	6.1%	-26.3%	?	-5.6%	13.1µM*
CCOC(=O)Cc1c(C)nc2c(C#N)c[nH]n2c1=O	9.4%	20.1%	19.1%	2.7%	38.0%
O=C(NCC(c1ccc(F)cc1)N1CCOCC1)c1ccc(Br)o1 (centres undefined)	-4.7%	31.9%	-11.7%	-33.4%	?
Cc1ccc(-c2csc(NC(=S)NC(=O)/C=C/c3ccco3)n2)cc1	10.5%	21.0%	47.4%	-14.3%	23.3%
CC(=O)N1CCc2c(sc3c2c(=O)n(Cc2ccccc2)c(=O)n3CC(=O)NCC2CCCO2)C1 (centres undefined)	-6.2%	-1.4%	0.37µM*	1.9%	15.0%
CCOc1ccccc1C(=O)NC1CC2CCCC(C1)N2Cc1nnnn1Cc1ccco1 (centres undefined)	-19.5%	-6.4%	11.7µM*	-23.3%	?
O=C(C[C@H]1C(=O)N(CCc2ccccc2)C[C@@H]1Cc1ccccc1)Nc1ccccc1	-11.2%	0.3%	?	-12.4%	10.4µM*
COc1ccc(-c2ccc(CCC(=O)O)n2CC2CCCO2)cc1 (centres undefined)	.	-4.8%	?	35.5µM*	4.4%
C=CCN1C(=O)CN=C1Nc1ccc(F)cc1	-5.7%	9.8%	10.4µM*	5.9%	?
Cc1ccc(CN2CCC(Oc3cccc(C(=O)NCc4cccnc4)c3)CC2)o1	-0.3%	-8.0%	?	31.6µM*	-5.0%
CCSc1cc(N2CCCC2)nc(-c2ccc(Cl)cc2)n1	.	22.4%	14.6%	-4.2%	30.8%
O=C(Nc1ccc2c(c1)OCCO2)c1ccc(Cl)c([N+](=O)[O-])c1	2.3%	1.4%[2.32 µM]	36.3%	-2.9%	33.8%
CC1=C(C(=O)Nc2ccc(C)cc2C)C(c2cccn2C)n2ncnc2N1 (centres undefined)	.	.	.	0.4%	.
Cc1cc2nc(Sc3c([N+](=O)[O-])nc(C)n3Cc3ccccc3)[nH]c2cc1C	-1.7%	-15.6%	10.4µM*	17.8µM*	?
Cc1cc(NC(=O)NCC(F)(F)F)no1	5.3%	-9.3%	10.9%	0.8%	15.4%
CC/C(=N\NC(=O)c1nnn(-c2nonc2N)c1-c1cccs1)c1ccccc1	3.8%	13.4%	32.4%	-22.7%	-0.8%
COc1cccc(CNC(=O)c2ccc3c(c2)sc2nc(-c4ccccc4)cn23)c1OC	.	.	.	-1.2%	.
COc1ccccc1-c1nc(C(=O)NCC2CCCO2)cc2c1[nH]c1ccccc12 (centres undefined)	-32.6%	1.1%	9.28µM*	-22.3%	8.28µM*
C(=N\Nc1nc(-c2cccnc2)nc2ccccc12)/c1ccccc1	12.5%	35.4%	?	1.1%	-22.4%
CN(C)c1ccc(/C=N\Nc2nc(-c3ccccc3)cc(=O)[nH]2)cc1	5.2%	-1.2%	2.33µM*	-4.6%	2.33µM*
O=C(N/N=C/c1ccncc1)c1cc(-c2ccc(Br)s2)[nH]n1	-6.7%	7.1%	?	3.7%	11.7µM*
O=C(O)CN(CCc1ccccc1)S(=O)(=O)c1ccccc1	3.1%	-1.5%	-6.9%[0.00184 µM]	0.0%	25.8%
CC1CCCCN1C(=S)NCCc1ccccc1 (centres undefined)	-11.2%	?	.	0.4%	43.3%
O=C(CN1CCN(S(=O)(=O)N2CCCCC2)CC1)Nc1cc(Cl)ccc1Cl	-0.9%	-1.7%	-19.5%	-0.6%	11.9%
O=C1N(Cc2cccnc2)C[C@@H]2C[C@@H](c3ccc(-c4ccccc4)cc3)N3CCC[C@@]123	-3.5%	-13.7%	11.7µM*	0.0%	?
Cc1sc2nc(SCC(=O)c3cc(C)n(CC4CCCO4)c3C)n(C(C)C)c(=O)c2c1C (centres undefined)	-2.3%	-2.4%	?	0.0%	8.28µM*
O=C(C[C@H]1C(=O)N(Cc2ccccc2)C[C@@H]1Cc1ccccc1)Nc1ccccc1	-31.1%	-9.5%	0.0%	5.7%	13.1µM*
COc1ccc(CCNC(=O)COc2ccc3c(C)cc(=O)oc3c2)cc1OC	8.2%	-4.0%	12.4%	-5.1%	2.94µM*
Cc1ccccc1-c1nc(S(=O)(=O)c2ccccc2)c(NCCN2CCOCC2)o1	.	14.1%	.	.	.
C=C(C)CNC(=S)N/N=C(\C)c1ccc(Cl)s1	-17.8%	8.0%	11.7µM*	-9.4%	?
